Measurements: PMC4242493, “Sequence specificity incompletely defines the genome-wide occupancy of Myc”
The full ranking holds about 33,000 sequences; the median of “normalized occupancy” is about 0.075, and the highest 2% start at about 0.095. The sample holds the highest values, similar sequences and a random draw of the others, so the mix is not that of the screen.

These sequences were tested against MaxL homodimer (Homo sapiens, UniProt P61244 1-160) (assay: universal protein-binding microarray (PBM); PBS-based mixture, 10 nM His-tagged protein dimer, 2% milk, 200 ng/uL BSA, 50 ng/uL salmon testes DNA, 0.02% TX-100; detection with Alexa 488 anti-His antibody;; high values mean tight binding). Conditions: protein: recombinant; tags: C-terminal His-tag (pET21a); chain copies: 2; dsDNA, one strand shown.
In short: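 His-tagged protein dimer at 10 nM was bound to Agilent 4 x 44 K 'all 10-mer' universal arrays and detected with 10 ng/μL fluorophore-conjugated anti-His antibody on a GenePix 4400A, giving an intensity per 8-mer. Binding occupancy normalises each intensity to the top-ranked one.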

Chain of MaxL homodimer (P61244 whole entry): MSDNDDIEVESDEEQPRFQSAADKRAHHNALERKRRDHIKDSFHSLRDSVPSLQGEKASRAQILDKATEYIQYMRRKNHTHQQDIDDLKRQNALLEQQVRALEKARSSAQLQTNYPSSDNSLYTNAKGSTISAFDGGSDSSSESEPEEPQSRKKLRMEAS

Sequence | binding signal [normalized occupancy]
AGATGCAT | 0.0784
AGCACGCC | 0.0846
CCTGGCTC | 0.0726
ATGTGTTG | 0.0905
TAACCACA | 0.0809
CATGGGAC | 0.0894
CAACGTTC | 0.0755
CCATGCGG | 0.145
CTTAATCA | 0.073
AATCATGC | 0.0958
ACATGCAT | 0.105
CACCACGC | 0.119
ACCACGCA | 0.0954
AACCCCCC | 0.0825
ACCACCTA | 0.082
AAGTGATG | 0.0756
ATACGAGA | 0.0785
ACGAACAG | 0.0753
ACTAACAA | 0.0766
CATGAGGA | 0.106
CGCCCATC | 0.0733
CCATGTTC | 0.0828
ACGCGCCT | 0.0828
GGTCTTTA | 0.0763
AAGTGTGG | 0.0819

Sequence | binding signal [normalized occupancy]
ATACAACA | 0.0788
ACATGTCT | 0.0899
AACAGCGA | 0.0748
CCCTAACC | 0.0758
CATGCACA | 0.0961
ACGCATAG | 0.0818
ACGACGTA | 0.0786
CAAGCGCG | 0.0759
GCCACGCA | 0.0915
AACATGCT | 0.0905
ACACGTGG | 0.852
AACGTTGG | 0.0767
GGCATTTA | 0.0801
CGGATGCC | 0.0725
CACGCGGG | 0.145
CACAGTCA | 0.0797
ACGTGAGA | 0.0981
CTTATGGC | 0.0778
CGCGTGAG | 0.109
AACACTAC | 0.0726
ACCTAAGT | 0.0745
CCCATAAG | 0.0856
GCACGCAC | 0.0902
TACCTAGA | 0.073
ATTGGAAC | 0.076

Sequence | binding signal [normalized occupancy]
ATAGAATC | 0.0826
CACACGAC | 0.0877
CATGTATC | 0.0975
CATACACA | 0.0892
ACATGACG | 0.0854
AACGCTGT | 0.0729
AGTATGCG | 0.077
AAAGTGGA | 0.0743
AATGGCTC | 0.0777
ACGTGAAA | 0.097
GACACGCC | 0.0849
CATATGCG | 0.105
CCATGTCC | 0.0824
AACGTGGG | 0.114
GTCGCGCA | 0.0729
AGAGCCGA | 0.0723
AACCACAC | 0.0854
TCTCCAAA | 0.0803
GCAATCAC | 0.0763
GCCCACCC | 0.087
AATCATGG | 0.0832
AGCAGACA | 0.0774
ATGATAAG | 0.0844
CGACGCTA | 0.0724
CCCATGGG | 0.0962

Sequence | binding signal [normalized occupancy]
CAAGTGTC | 0.0772
CCCATGCA | 0.0973
GTGCTGGA | 0.0813
GGTTGACA | 0.0758
ACACGCGA | 0.116
GGCATCAC | 0.0813
CATGGGGC | 0.0935
ACACACGC | 0.103
TGCTAGCA | 0.0864
CCAGGTAA | 0.0729
CACGTTGG | 0.122
GGGTGCTA | 0.0789
ACTCATGA | 0.0903
TATTCCGA | 0.072
ATCATGTG | 0.137
CCCTCGAA | 0.0795
CAGCATAC | 0.0829
CATGTGTC | 0.125
AGAGCATC | 0.0755
AGTGCATA | 0.0847
GCCATGAC | 0.0739
AACGTGGC | 0.107
AGCATGAA | 0.0874
ACAACTGT | 0.0734
ATTAGTCA | 0.0775

Sequence | binding signal [normalized occupancy]
AACGTCCG | 0.0721
GTGTGATA | 0.0856
CGATTGGC | 0.0736
AGATGTAT | 0.0832
GCATGCGC | 0.121
ATGACTAC | 0.0811
AGAATGTC | 0.0744
GCACGAAA | 0.078
AGATGCCC | 0.0786
ACGAGGTC | 0.0849
TGCATACA | 0.085
CCCCCGCG | 0.0757
ACGTGCAC | 0.113
AGCTCCAT | 0.0804
GACAGAGA | 0.0724
ACAAGGCT | 0.0781
AGCCATGG | 0.0832
CATGTATA | 0.089
AAATTGCA | 0.0733
AGCGTGGG | 0.113
GTGCATCA | 0.0868
AGCATGAC | 0.0962
GGGGAACA | 0.081
CCTCATGC | 0.109
ACTCGTGC | 0.0933

Sequence | binding signal [normalized occupancy]
AGCCCTTG | 0.0731
ATAAAAGG | 0.0778
GAGCATAA | 0.0797
ACATGGTA | 0.104
TAAAGGAA | 0.0741
ACACAGTC | 0.0783
CGCTTGTA | 0.0739
AAGCGTTG | 0.076
GCATGTTA | 0.0976
AATTTTTG | 0.0733
CTATATGC | 0.0831
CCGACGAC | 0.0752
ACGTGATA | 0.11
ACGTGGCG | 0.107
AAACGCGA | 0.0771
CTATGCTA | 0.0768
ATACACGA | 0.0889
CATGCTGA | 0.112
ACGTGATC | 0.108
AGTGCATC | 0.0772
GACGCGGC | 0.0758
ATGAGGGA | 0.0908
CATGTGTA | 0.131
AACGCGTC | 0.0723
ACTTCGGG | 0.0726

Sequence | binding signal [normalized occupancy]
AAGCATCA | 0.076
ATGCATTA | 0.0869
CACGTCGC | 0.0825
ATGATGGC | 0.0855
CTTGTGCC | 0.0778
ACACCACA | 0.083
CATCACCC | 0.0788
AAAACGAG | 0.0747
AGCTGAAA | 0.0723
AACATGAC | 0.0831
ACAGGTCA | 0.0797
AACGCATG | 0.121
CGATGTGA | 0.0833
CATGACGG | 0.0797
CAGCTGAA | 0.0749
CATGTGCC | 0.149
GTTCTAGA | 0.0745
CACGCACA | 0.0923
CTGTGCAA | 0.0754
AACCACAA | 0.0762
CACGGGGA | 0.0894
GATGCCGA | 0.0738
ATCGCATG | 0.108
CATATGCA | 0.0978
